Measured values published in the supplement of paper PMC7156485.
± gives the standard deviation of the averaged measurements.

Legend:
Settings in all cases: concentration: 10 µM; 24 h
HCC1569 [1] = experiment: cell number relative to DMSO (% of DMSO); higher = more cells (less growth inhibition / toxicity)
In short: (§1)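 Cell number or H1.0 nuclear intensity appears as percent of the plate control, based on the median of replicates. Measurements came from HCC1569 and TDF cells exposed in triplicate to compounds at 10 µM for 24 h at 37 °C, then imaged in six fields per well at ×10. Positional effects were smoothed out of HCC1569 values.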

TDF [2] = experiment: as above
In short: as §1

TDF [3] = experiment: H1.0 immunofluorescence intensity relative to DMSO (% of DMSO); higher = stronger H1.0 induction, active = 120 or more
In short: as §1

HCC1569 [4] = experiment: H1.0 immunofluorescence intensity relative to DMSO (% of DMSO); higher = stronger H1.0 induction, active = 140 or more
In short: as §1
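Throughout, for H1.0 immunofluorescence intensity relative to DMSO: TDF is a line of transformed human dermal fibroblasts of mesenchymal origin.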
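Throughout, for cell number relative to DMSO: TDF denotes transformed human dermal fibroblasts of mesenchymal origin.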

SMILES	cell number (HCC1569 [1])	cell number (TDF [2])	H1.0 immunofluorescence intensity (TDF [3])	H1.0 immunofluorescence intensity (HCC1569 [4])
CC[N+](CC)(CC)CCOc1ccc(C=Cc2ccccc2)cc1.[I-]	99.7	72.2	104 (inactive)	111 (inactive)
Nc1ccc2ncnc(NCCc3ccc(Oc4ccccc4)cc3)c2c1 [NF-kB Activation Inhibitor]	66.3	70.7	106 (inactive)	164 (active)
CC(N)(Cc1ccc(O)cc1)C(=O)O (racemic) [DL-alpha-Methyl-p-tyrosine]	103	117	114 (inactive)	106 (inactive)
CC(C)(C)C(=O)C(Oc1ccc(Cl)cc1)n1ccnc1 (stereo unspecified) [Climbazole]	99.5	98.7	92.2 (inactive)	99.3 (inactive)
COC(=O)c1c(-c2cc(OC)c(OC)c(OC)c2)c2ccnc(OCc3ncccn3)c2c(=O)n1Cc1ccnc(C)c1.Cl	100	110	94.3 (inactive)	95.2 (inactive)
Cl.NC12CC3CC(CC(C3)C1)C2 [Amantadine.HCl]	103	103	92.2 (inactive)	99 (inactive)
COc1cc(Br)c(CC2c3cc(OC)c(OC)cc3CCN2C)cc1OC (racemic)	99.7	98.5	97.8 (inactive)	97.6 (inactive)
C=CC(C)(C=Cc1ccc(O)cc1)CCC=C(C)C (stereo unspecified) [Bakuchiol]	84.7 ± 3.6	91.2 ± 4.6	97.7 (inactive)	96.8 (inactive)
CCCCCCCCCCCCCCCCCC(=O)OC(CC(=O)O)C[N+](C)(C)C.[Cl-] (racemic) [DL-Stearoylcarnitine chloride]	101	84.3	136 (active)	114 (inactive)
